Compound activity as filed in PubChem.
Sampled rows, rich in hits. Any-hit rate of the full collection: about 3.5%.
GPR151 ag – activates the human receptor GPR151. 650,000 tested, 1% active. Q8TDV0. activation, % at 11.2 µM. PathHunter beta-arrestin GPR151 cells, luminescence; in the data active = activation above about 4.9%;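 note: 0% = median of compound wells and 100% = cells with positive control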
MITF primary – inhibitors of human MITF. inhibition, % at 2.6 µM. AlphaScreen MITF homodimerization, bead proximity signal. O75030. 650,000 tested, 0.91% active; in the data active = inhibition above about 50%;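 note: 0% = vehicle wells with protein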
Target sequence (O75030 whole entry, looked up): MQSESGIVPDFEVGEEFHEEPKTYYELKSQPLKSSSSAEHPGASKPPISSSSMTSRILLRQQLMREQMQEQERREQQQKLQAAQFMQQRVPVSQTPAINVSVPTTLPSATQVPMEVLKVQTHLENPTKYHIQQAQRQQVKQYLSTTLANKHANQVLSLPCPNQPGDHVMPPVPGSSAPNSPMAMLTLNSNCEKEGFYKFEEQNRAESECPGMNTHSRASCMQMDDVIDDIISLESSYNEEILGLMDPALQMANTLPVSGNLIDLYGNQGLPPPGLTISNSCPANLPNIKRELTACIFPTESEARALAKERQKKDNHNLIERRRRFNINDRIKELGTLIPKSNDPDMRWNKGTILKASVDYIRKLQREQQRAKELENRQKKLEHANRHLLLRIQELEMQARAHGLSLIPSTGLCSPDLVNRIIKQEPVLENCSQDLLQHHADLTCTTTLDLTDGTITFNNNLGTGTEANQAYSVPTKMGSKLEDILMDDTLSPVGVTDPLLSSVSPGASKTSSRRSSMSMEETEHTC
FBW7 activator – activators of human E3 ligase FBW7. Q969H0. AlphaScreen FBW7–phospho-cyclin E peptide binding, activator screen. normalized activity (activation), % at 26.1 µM. AID 1259310. 650,000 tested, 0.13% active; in the data active = normalized activity above about 1.9%;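 note: purified mutant Fbw7 with reduced substrate affinity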
TEAD-YAP block – TEAD-YAP interaction inhibition. HEK-TIYL cells, TEAD-Gal4/YAP UAS-luciferase luminescence. inhibition, % at 9.12 µM. 640,000 tested, 1.4% active. AID 1259422; in the data active = inhibition above about 32%;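 note: 0% = median of test compound wells and 100% = reference inhibitor wells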
Numbers without * were called inactive.

SMILES	GPR151 ag	MITF primary	FBW7 activator	TEAD-YAP block
CC(=O)Nc1ccc(-c2csc(Nc3ccc([N+](=O)[O-])cc3)n2)cc1	-1	-1	0	1
Cc1cccc(/C=C2\SC(=S)N(CCC(=O)O)C2=O)c1	-3	16	0	34*
c1ccc(-c2nc3c(c(N4CCCC4)n2)CNCC3)cc1	3	1	0	-2
Cc1cc2nc(-c3ccc(C)c(N)c3)oc2cc1C	-6	2	0	36*
COc1ccc(Br)c(C(=O)N[C@@H](CCSC)c2nc3ccccc3[nH]2)c1	-1	-8	0	8
COc1ccc(-c2ccc(C(=O)Nc3cc(OC)c(OC)c(OC)c3)s2)cc1	-3	24	0	36*
COC(=O)C1CCCCN1Cc1ccc2c(c1)CN(Cc1nccs1)CCO2 (stereo not drawn)	0	9	0	9
CCOC(=O)c1[nH]c(C)c(CN(C(C)=O)c2ccc(OCC)cc2)c1C	2	-1	0	52*
CCc1c(C(=O)N2CCN(c3cccc(OC)c3)CC2)[nH]c(C)c1C(C)=O	0	8	0	54*
CCn1c(=O)cc(SCC(=O)NCc2cccs2)c2ccccc21	0	13	0	43*
Cc1cc(C)c(C#N)c(N2CCCN(S(=O)(=O)Cc3ccccc3)CC2)n1	-1	-3	0	-6
Cc1ccc(C(=O)N/N=C/c2ccc([N+](=O)[O-])o2)cc1	1	-1	0	40*
O=C(O[C@@H]1Cc2c(O)cc(O)cc2O[C@@H]1c1ccc(O)c(O)c1)c1cc(O)c(O)c(O)c1	0	83*	0	0
Cc1ccc(Oc2ccc(S(=O)(=O)N3CCOCC3)cc2S(=O)(=O)N2CCOCC2)c(-n2nc3ccccc3n2)c1	0	0	0	2
c1ccc2[nH]c(CNc3nc(-c4ccc(N5CCOCC5)nc4)nc4c3ncn4-c3ccsc3)nc2c1	2	4	23*	82*
c1ccc2c(-c3cc(NC4CC4)ncn3)csc2c1	-1	13	0	35*
COC(=O)/C(=C/c1ccccc1)NC(=O)c1ccc(Br)o1	-1	3	0	-2
CCOC(=O)c1[nH]c(C)c(C(=O)N2CC(C)CC(C)C2)c1C (stereo not drawn)	-1	-2	0	44*
Cc1nc(C)n(-c2ccc(Nc3cc4cc(-c5cn[nH]c5)ccc4cn3)cc2)n1	0	11	0	85*
CN(CCn1ccnc1)c1nc2nonc2nc1NCc1ccccc1	2	6	0	0
Cc1nc(-n2cccc2)sc1C(=O)OCc1cc(-c2ccccc2F)on1	0	18	0	7
COc1ccc(-c2nc(SC)n(C(C)=O)n2)cc1	-3	-9	0	-49
O=C(O)C1C2CCC(O2)C1C(=O)Nc1ccc2c(c1)OCCO2 (stereo not drawn)	-1	5	0	8
COc1cccc(NC(=O)c2sc3ncnc(N4CCN(c5ccccc5OC)CC4)c3c2C)c1	-1	14	0	-11
CCN(CC)C(=O)C1CCCN(c2nccc(NC3CCN(Cc4ccccc4)CC3)n2)C1 (stereo not drawn)	0	2	0	10
SMILES	GPR151 ag	MITF primary	FBW7 activator	TEAD-YAP block
Nc1cccc(-c2nc(NCCN3CCOCC3)c3ncn(-c4ccccc4)c3n2)c1	-3	-3	0	58*
O=C(NCCCN1CCCC1=O)c1csc(N2CCN(c3ccccn3)CC2)n1	-3	-1	0	-2
O=C(O)c1cnn(-c2ccnc(Nc3ccc(N4CCOCC4)cc3)c2)c1	1	18	0	0
COCCNC(=O)CCC1CCN(C(=O)CCOc2ccccc2)CC1	-1	-13	0	-4
CC1CN(Cc2cc([N+](=O)[O-])c3cccnc3c2O)CC(C)O1 (stereo not drawn)	-1	84*	-1	54*
COc1ccc(OCC(=O)Nc2ccc(-c3nc4ccccc4c(=O)o3)cc2)cc1	0	-2	0	2
CC(C)CC(=O)Nc1ccnn1C1CCN(Cc2ccc(-n3cccn3)cc2)CC1	2	-9	0	2
COc1cc(OC)c(S(=O)(=O)Nc2ccc3c(c2)OCCO3)cc1NC(C)=O	0	3	0	35*
Oc1c(C=NC2CCCCCC2)sc2ccccc12	-2	19	-1	38*
CC(C)(C)C1CCc2c(sc(NC(=O)c3ccco3)c2C(=O)O)C1 (stereo not drawn)	-1	2	0	90*
CC1(C)Cc2c(sc(NC(=O)c3ccccc3)c2C(N)=S)CO1	-1	-4	0	-64
O=C1CCCN1CCCNc1ccnc(N2CCOCC2)n1	-1	-9	0	1
CNC(=O)c1ccc2cnc(Nc3ccc(-n4cnc(N5CCOCC5)n4)cc3)nc2c1	1	37	0	55*
